Article PMC4336329 (PLoS ONE, 2015)
The whole screen tested about 310,000 compounds, of which about 2,200 (0.71%) showed an effect of 50% or more. Effects have a minus sign here. Many of the other results were omitted from the sample, so strong results are more common in it than they were.

molecular target: human ether-à-go-go-related gene (hERG) potassium channel (human, UniProt Q12809); assay: primary screen, population patch clamp on CHO cells stably expressing hERG; higher = less effect of the substance
Sequence (Q12809 whole entry, looked up): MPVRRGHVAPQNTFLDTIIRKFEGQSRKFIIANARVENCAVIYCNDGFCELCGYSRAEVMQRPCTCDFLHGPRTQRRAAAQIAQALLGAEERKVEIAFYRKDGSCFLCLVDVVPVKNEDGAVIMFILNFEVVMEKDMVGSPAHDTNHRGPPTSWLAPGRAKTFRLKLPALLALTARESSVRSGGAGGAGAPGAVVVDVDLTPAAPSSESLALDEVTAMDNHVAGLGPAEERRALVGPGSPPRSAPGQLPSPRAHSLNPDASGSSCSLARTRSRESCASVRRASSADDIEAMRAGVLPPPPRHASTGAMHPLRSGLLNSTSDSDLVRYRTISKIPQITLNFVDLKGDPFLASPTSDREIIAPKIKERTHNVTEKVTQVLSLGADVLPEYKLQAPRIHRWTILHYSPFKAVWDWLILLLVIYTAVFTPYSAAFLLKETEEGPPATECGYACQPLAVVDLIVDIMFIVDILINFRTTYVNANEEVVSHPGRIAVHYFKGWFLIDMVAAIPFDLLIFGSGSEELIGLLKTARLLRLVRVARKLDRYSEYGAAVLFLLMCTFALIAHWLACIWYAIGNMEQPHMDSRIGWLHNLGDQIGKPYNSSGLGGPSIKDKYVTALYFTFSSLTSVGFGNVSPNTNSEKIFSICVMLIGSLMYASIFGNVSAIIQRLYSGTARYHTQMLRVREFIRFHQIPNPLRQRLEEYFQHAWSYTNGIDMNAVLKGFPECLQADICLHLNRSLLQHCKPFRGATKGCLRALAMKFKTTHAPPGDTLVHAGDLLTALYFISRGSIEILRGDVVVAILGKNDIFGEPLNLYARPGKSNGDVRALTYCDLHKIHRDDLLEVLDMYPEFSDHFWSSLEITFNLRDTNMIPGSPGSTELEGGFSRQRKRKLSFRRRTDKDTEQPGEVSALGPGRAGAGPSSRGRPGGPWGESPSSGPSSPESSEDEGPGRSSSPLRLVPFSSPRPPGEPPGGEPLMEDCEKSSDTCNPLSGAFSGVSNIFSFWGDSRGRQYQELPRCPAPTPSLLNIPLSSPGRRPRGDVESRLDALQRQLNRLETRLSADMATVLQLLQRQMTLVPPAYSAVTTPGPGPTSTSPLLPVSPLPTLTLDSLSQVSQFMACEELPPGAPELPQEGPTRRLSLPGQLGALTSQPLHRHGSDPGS

Structure (SMILES)	hERG current change (%, negative = inhibition) at 1uM
COc1ccc(Cl)cc1Nc1nc(-c2sc(NC(=O)CC(C)C)nc2C)cs1	11.1%
CC(C(=O)N(C)Cc1ccccc1)N1CCN(C/C=C/c2ccccc2)CC1 (stereo not shown)	-73.5%
COc1cc(CN2CCC(n3nccc3NC(=O)C3CCOC3)CC2)ccc1F (stereo not shown)	2.37%
CC(=O)N1CCN(c2ccccc2NC(=O)Cc2ccc(Cl)cc2)CC1	-17.2%
CC1CCCCC1NC(=O)CN1C(=O)CSc2cc(S(=O)(=O)N3CCCCCC3)ccc21 (stereo not shown)	7.3%
CCn1c(N2CCN(C(=O)/C=C/c3ccccc3)CC2)nc2ccccc21	-77.4%
Cc1cccn2c(=O)nc(SCC(=O)NCc3ccc4c(c3)OCO4)nc12	-1.11%
Clc1ccc(-c2nnc(NCCN3CCCC3)c3ccccc23)cc1	-55.1%
O=C(CN1CCN(C/C=C/c2ccccc2)CC1)Nc1ccc(F)cc1F	-87.4%
CC1CC(C)CN(CC(=O)c2cccs2)C1 (stereo not shown)	-7.65%
N=c1c(C(=O)NCc2ccco2)cc2c(=O)n3ccccc3nc2n1CCc1ccccc1	-84.2%
CCc1ccc(CN(C)CCc2ccccn2)cc1	-34.7%
COc1ccc2[nH]c(CN3CCC(CO)(CCOc4ccccc4)CC3)c(C)c2c1	9.37%
CCOC(=O)C1(CCOc2ccccc2)CCN(Cc2cc(OC)c(O)cc2Cl)CC1	7.21%
Cc1nc2c(ccc3nc(NC(=O)c4ccc(S(=O)(=O)N(C)C)cc4)sc32)s1	16.4%
CCOc1cc(/C=N\NC(=O)C2C(=O)NCC2c2ccccc2)ccc1OC (stereo not shown)	10%
Cc1ccc(S(=O)(=O)Nc2ccc3c(c2)nc(CCN2CCCC2)n3C)cc1	-13.7%
COc1ccc(C(=O)NC2CC2)cc1OC1CCN(Cc2ccc(F)c(F)c2)CC1	-70.2%
COc1ccc(N2C(=O)C(OC(C)=O)C2c2ccc(C)cc2)cc1 (stereo not shown)	7.38%
CN(C)CCn1cnc2c(c1=N)C(c1ccccc1)c1ccc3ccccc3c1O2 (stereo not shown)	-78.1%
COc1ccc(OC)c(-c2cc(C(=O)NCc3ccc(Cl)cc3)no2)c1	12.1%
Cc1nc2nc(C)c(CCC(=O)NC3CCCCC3)c(C)n2n1	9.07%

Structure (SMILES)	hERG current change (%, negative = inhibition) at 1uM
O=C(CS(=O)(=O)Cc1ccccc1)Nc1ncccn1	13%
COc1ccc(/C=C(/NC(=O)c2ccccc2)C(=O)NCc2ccncc2)cc1	-12.6%
O=C(c1ccc(Cl)cc1)C1CCCN(Cc2ccc3ncccc3c2)C1 (stereo not shown)	-2.91%
CNc1ccc(/C=C/C(=O)c2cccc3ccccc23)cc1[N+](=O)[O-]	7.91%
O=C(/C=C/c1cccc([N+](=O)[O-])c1)OC1CCCCC1=O (stereo not shown)	9.96%
CC1CCCC(N2CCN(C(=O)c3ccc(F)cc3)CC2)C1 (stereo not shown)	-25%
COc1cccc(OC)c1OCCCCN1CCCCC1.O=C(O)C(=O)O	9.21%
CCCCN(C)C(=O)c1nc2ccccn2c1CN1CCN(c2ncccn2)CC1	6.17%
O=C(NCCN1CCOCC1)/C(=C\c1ccc(F)cc1)NC(=O)c1ccccc1	-51.7%
OCC1(Cc2ccccc2)CCN(Cc2ccc(C(F)(F)F)cc2)CC1	-6.85%
O=C1CC2(CCN(C(=O)c3ccccc3Cl)CC2)Oc2ccccc21	-27.6%
Cc1cnc(C(=O)NNC(=O)c2ccc(Br)cc2)cn1	2.55%
Cc1nc(SCC(=O)N2CCN(C(=O)c3ccco3)CC2)c2c(C)c(C)sc2n1	-43.9%
O=C(c1ccc2c(=O)n(Cc3ccc(Cl)cc3)c(=S)[nH]c2c1)N1CCCC1	17%
COc1ccccc1C(=O)N/N=C/c1cnc2ccccc2n1	6.27%
CCN(CC)CCN(C(=O)C1=COCCO1)c1nc2ccc(C)cc2s1.Cl	-34%
CCN(CC)CCNC(=O)c1cn(CC)c2ccc(S(=O)(=O)N(C)C3CCCCC3)cc2c1=O	9.42%
O=C(COc1ccccc1Cl)N1CCCC(N2CCN(c3ccc(F)cc3)CC2)C1 (stereo not shown)	-19.5%
O=C1CCCCCCC1Sc1ccccc1[N+](=O)[O-] (stereo not shown)	3.82%
O=C(Nc1ccccc1N1CCCC1)c1ccc([N+](=O)[O-])o1	1.03%
O=C(NNC(=O)c1ccccc1[N+](=O)[O-])c1csc(N2CCOCC2)n1	0.109%
